Measured values as given in PubChem BioAssay AID504408 (Broad Institute, 2011).
The campaign covered roughly 300,000 compounds. About 5,200 (1.7%) were called active. The sample as a whole holds a higher share of actives than the screen did. Values without a mark were called inactive.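 The calls were made as follows: active = mean replicate activation of at least 50% with a set share of replicates each reaching 50%; inconclusive = only one of those two conditions met; inactive = mean below 50% and too few replicates reaching it.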

Test: HSF-1 response element luciferase induction – NIH3T3-HGL cells, MG132 stress, luminescence, single point, primary screen (AID 504408);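 also: 0% = median of the neutral control wells and 100% = twice that signal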
Details: NIH3T3-HGL HSF-1 luciferase reporter, MG132, 8 h; at 9 µM; active compounds read high

Structure (SMILES) | activation
COc1ccc(C2NCc3ccc4c(c3-n3cccc32)OCO4)cc1OC (stereo not given) | 4.67%
CCCOC(=O)C1C2c3ccccc3C(c3ccccc32)C1C(=O)O (stereo not given) | -7.72%
CCOC(=O)C1SC2(C(F)(F)C(F)F)CC1(O)c1c(c(OC)c3occc3c1OC)O2 (stereo not given) | -4.08%
COC(=O)C(c1ccccc1)N1CCCCCC1 (stereo not given) | 1.63%
CC12CCC3C(CCC4CC(=O)CCC43C)C1CC(=NO)C2=O (stereo not given) | -22.3%
O=C(COC(=O)c1ccccc1)Nc1ccc(Cl)cc1C(=O)c1ccccc1 | -9.79%
COc1ccc(-n2c(-c3ccccc3)nc3ccccc3c2=O)cc1 | -4.8%
O=C(O)COc1ccccc1/C=C1\C(=O)NC(=O)N(CCC2=CCCCC2)C1=O | 10%
CNC(=O)O/N=C(\N)Cc1csc2ccc(Cl)cc12 | 27.8%
O=C1NC(=O)N(Cc2ccco2)C(=O)/C1=C\c1ccc(-c2ccc(F)cc2)o1 | 14.8%
CC[C@H]1CC2CN3CCc4c([nH]c5ccccc45)C(C(=O)OC)(C2)C13 (stereo not given in full) | 3.35%
C=CCn1c(O)c(/C=N/N2CCOCC2)c(=O)[nH]c1=S | 35%
O=C(CSC1c2ccccc2-c2ccccc21)N/N=C/c1ccccc1 | -4.94%
O=C(NC(=S)N1C[C@H]2C[C@H](C1)c1cccc(=O)n1C2)c1ccc(F)cc1 | -0.361%
COC(=O)N1C(c2ccccc2)C1c1ccccc1 (stereo not given) | 50.1% (active)
CCOc1ccc(CN(CCCl)CCCl)cc1C(=O)OC | 68.2% (active)
O=C(O)C1CSC(c2cccnc2)N1 (stereo not given) | 3.54%
O=C1NC(=O)N(CCc2ccc(F)cc2)C(=O)/C1=C/C=C/c1ccccc1 | 196% (active)
CN(C)CC1Oc2ccccc2OC1(O)c1ccccc1 (stereo not given) | 89.4% (active)
O=C(CCN1CCCCC1)NCC(=O)Nc1ccc(Br)cc1C(=O)c1ccccc1 | -6.9%
